The full list was thinned out, with hits kept by preference.
Pf Dd2 growth: Plasmodium falciparum Dd2 growth inhibition. Potency, µM (highest dose often 28.9 µM), inactives show at the highest dose activity, negative = inhibition, usual class: inhibitors. P. falciparum Dd2 growth, SYBR Green, 72 h. AID 1347417. 4.3% of 120,000 active; active = well fitted inhibition curve with a large enough effect;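 also: plate controls were DMSO vehicle for no effect and reference drug for full effect; nearly all actives have a fitted effect of over 65% in size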
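Readout: SYBR Green fluorescence, 485 nm excitation, 535 nm emission, after ~16 h lysis at 37C. Before that, Dd2-infected red cells (2.5% hematocrit) grew 72 h with compound, 29 uM top final concentration.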
Active calls of the source: *; i = inactive; [ ] = remark or other dose. Potency is read from the fitted curve at half-maximal effect.

SMILES	Pf Dd2 growth
CN(C1CCc2nn(C)c(=O)n2CC1)S(=O)(=O)c1ccc2c(c1)CCC2 (configuration not stated)	i
CN1CCC(N(C)CC2CCCN(CCc3ccc(F)cc3)C2)CC1 (configuration not stated)	8.9µM*
Cc1noc(C)c1-c1cc2c(c(-c3cccc(CO)c3)c1)C(=O)N(C)C2=O	i
CN1C(=O)CCCCC1C(=O)NCc1ccc(Cl)cc1 (configuration not stated)	8%
CC(NC(=O)c1ccc(CSc2nc3ccncc3n2Cc2ccc(F)cc2)cc1)c1ccccc1 (configuration not stated)	8.9µM*
O=C(c1ccccn1)N1CCn2c(nnc2-c2cccnc2)C1	-5%[44.1 µM]
COc1ccc(C)cc1Nc1c2c(nc3nc(-c4cccs4)nn13)CCCC2	47%[0.594 µM]
NC1CCc2nn(CC(=O)NCCc3nc4ccccc4[nH]3)c(=O)n2CC1 (configuration not stated)	i
Cc1ccc(NC(=O)c2ccc3c(c2)N(S(C)(=O)=O)CC3)cc1	i
O=C1CC(c2ccccc2)N(Cc2ccc(F)c(F)c2)CCCCCN1 (configuration not stated)	10µM*
COCCN1CC(CO)C2(CCN(C(=O)COc3cccc(C)c3)CC2)C1 (configuration not stated)	i
Cc1ccccc1Nc1nnc(-c2ccc(C)c(S(=O)(=O)N3CCN(C)CC3)c2)c2ccccc12	40%
COc1ccc(-c2noc([C@@H](C)NCC3CCCCC3)c2C(=O)O)cc1	-14%[44.1 µM]
O=C1CC(c2noc(-c3ccc4c(c3)OCO4)n2)CN1c1ccc(Cl)cc1 (configuration not stated)	4%
CCCn1cc(NC(=O)CC[C@H]2NC(=O)c3ccccc3NC2=O)c(C)n1	-3%
O=C1NCCCCCCN(S(=O)(=O)c2ccccc2)[C@H]2CCC[C@@H]12	-10%
Cc1nc(-c2c3n(c(=O)n(CC(=O)Nc4ccc(C)c(C)c4)c2=O)CCCC3)no1	-6%
Cc1cnc(CC2CCCN(C(=O)N(C)C)C2)n1C(C)C (configuration not stated)	-11%
COc1ccc(CNC(=O)NC2CCc3n[nH]c(=O)n3CC2)cc1 (configuration not stated)	i
Cc1nnc2n1C(C)CN(C(=O)CCCn1nnc(-c3ccc(F)cc3)n1)C2 (configuration not stated)	-5%
CC(C)C[C@@H]1N[C@H](C(=O)NCc2ccccn2)Cc2cn(Cc3ccncc3)c3cccc1c23	-29%
CC(=O)NC1(C)CCCN(c2ccc(Oc3ccccc3)cc2)C1 (configuration not stated)	18%[44.1 µM]
O=C(NCCCN1CCc2ccccc2C1)C1CCCCC(=O)N1Cc1ccccc1 (configuration not stated)	4µM*
Cc1ccsc1CN1CCCCCCNC(=O)CC1c1ccccc1 (configuration not stated)	13µM*
CSCC(=O)N[C@H]1CCN2C(=O)c3cc(/C=C/c4ccccc4)ccc3NC(=O)[C@H]12	i
SMILES	Pf Dd2 growth
O=C(c1cccs1)N(Cc1cccnc1)c1nc2c(F)cc(F)cc2s1	i
Cc1c(C(=O)Nc2cc(F)ccc2F)sc2nc(-c3ccc(F)cc3)cn12	i
Cc1ccc(S(=O)(=O)N2CCC(C(=O)Nc3ccc(Oc4ccccc4)cc3)CC2)cc1	-1%
CCOc1ccc(N2CC(NC(=O)Cc3cccs3)CC2=O)cc1 (configuration not stated)	i
CC1CCN(c2ccc(CNC(=O)CC3=C4CCCCC4N(C)C3=O)cc2)CC1 (configuration not stated)	10µM*
Cc1ccc(N2CCN(c3nc4c(c(=O)[nH]3)CCNC4)CC2)cc1	7%
O=c1cc(-c2cccnc2)oc2c(-c3ccccc3F)nccc12	i
O=[S+]1([O-])NCC2(CCN(Cc3ccccc3C(F)(F)F)CC2)Nc2ccccc21	13µM*
Cc1noc(C)c1CC(=O)NC1CCc2nn(CC3CC3)c(=O)n2CC1 (configuration not stated)	95%
O=C(CC1CCCC1)N1CCC2(CC1)CC(N(Cc1ccc(F)cc1)C1CC1)CCO2 (configuration not stated)	7.9µM*
CC1CCCCN1C(=O)CN1CCSc2ccccc21 (configuration not stated)	33%
O=C(NCC1CC1)c1cn(C2CN(C(=O)Cc3cccc(F)c3)C2)nn1	4%
CCc1nc2ccc(C(=O)NCc3ccc(N(C)C)cc3)cc2nc1CC	3.5µM*
Cc1noc(C)c1-c1cc(-c2ccccc2O)cn2cncc12	14µM*
COCCNc1nc2c(S(=O)(=O)c3ccccc3)nnn2c2ccc(Cl)cc12	i
Cc1cn2nc(C(=O)N3CCN(c4ccccc4)CC3)cc2c(N(C)Cc2ccccc2)n1	-8%
CC(C)c1noc(-c2cn(C3CCN(C(=O)c4ccc(F)c(F)c4)C3)nn2)n1 (configuration not stated)	44%
CCS(=O)(=O)N1CCCC(Cc2ncc(C)n2Cc2ccc(F)cc2)C1 (configuration not stated)	1.8µM*
O=C(NCc1cccnc1)[C@@H]1C[C@@H](O)CN1C1CCN(C(=O)c2ccccc2)CC1	-11%
CC(C)c1noc(-c2cn(C3CCCN(C(=O)c4ccoc4)C3)nn2)n1 (configuration not stated)	-1%
O=C(C1CCCC1)N1CC(c2noc(COc3ccccc3)n2)C1	-40%
Cc1ncc2c(c1CNC(=O)c1ccc(OC(F)F)cc1)CCNC2	1%
Cc1ccc2c(n1)N(C)[C@H](CO)CCN(Cc1ccc(F)cc1)C2	-3%[44.1 µM]
CN(C)[C@@H]1CN(C(=O)c2ccc(C#N)cc2)CC[C@]1(O)c1ccccc1	i[5.79 µM]
Cc1ccc(NC(=O)c2sc3nc(-c4ccc(F)cc4)ccc3c2N)cc1F	0%
SMILES	Pf Dd2 growth
COc1ccc(CCNC(=O)c2ccc3c(c2)N=C(C)c2cc(C)ccc2S3)cc1OC	11µM*
CC(=O)NCC1(COc2cccnc2)C[C@@H](O)[C@@H](O)C1 (some centres not stated)	37%[44.1 µM]
Cc1cc(C)n(CCCN(C)Cc2cc3n(n2)CCNC3)n1	2%
CCCC(=O)N1CCc2cc(OC)c(OC)cc2C1COc1ccc2c(C)cc(=O)oc2c1 (configuration not stated)	7.1µM*
CCn1cc(-c2ccc(C)cc2)cc1C(=O)N1CCN(c2ccccn2)CC1	-33%
COC(=O)c1cccc(C(=O)N[C@H]2CO[C@H]3[C@@H]2OC[C@H]3OC(=O)Nc2ccc(Oc3ccccc3)cc2)c1	-25%
O=S(=O)(NC[C@H]1OC[C@@H](NCc2cccs2)[C@@H]1O)c1ccccc1	-14%[44.1 µM]
COCCNC(=O)CCSc1nc(-c2ccc(OC)cc2)cc(C(F)(F)F)n1	i
Cc1ccc2nc3n(c2c1)[C@@H](CNC(=O)c1ccncc1)COC3	-15%[44.1 µM]
COc1ccc(NC(=O)c2cc(S(=O)(=O)N3CCCC3)ccc2OC)cc1	7%
O=C(NCCn1cccc1-c1nc(-c2ccc3c(c2)OCO3)no1)c1ccc2c(c1)OCO2	13µM*
CCc1ccc(C(=O)c2cn(CC(=O)Nc3ccc(OC)cc3OC)c3ccc(CC)cc3c2=O)cc1	i
CN(C)c1ccc(CN2CCOC[C@H]2c2nc(C(C)(C)C)co2)cc1	-14%[44.1 µM]

Bioassay records (PubChem BioAssay)
